Results: PubChem BioAssay (NCATS)
Unmarked numbers belong to inactive results. For some of these results: Potency and affinity values are given separately. Calls of active or inactive are those of the source. The rule behind the calls is not given here.

Tests used:
[1] = Ebola virus entry assay, green fluorescence channel
[2] = Ebola virus entry assay, blue channel fluorescence
[3] = Ebola virus entry assay, ratio channel
[4] = Ebola virus entry assay, reporter ratio channel; Channel type: primary
Throughout, for efficacy: 0% is about no effect.

SMILES | efficacy [1] | AC50 [2] | outcome [3] | AC50 [4] | AC50 [3] | outcome [4]
C/C(=C(/OCCOc1ccc(Cl)cc1)c1ccc(Cl)cc1Cl)n1ccnc1 | 81.6% | 39.8 µM (active) | inactive | 39.8 µM (active) | – | –
Nc1c2c(nc3ccccc13)CCCC2 | 49.8% | 31.6 µM (active) | – | 31.6 µM (active) | 31.6 µM (active) | –
CN(C(=O)CN(CCO)CC(=O)N(C)C(C)(C)Cc1ccccc1)C(C)(C)Cc1ccccc1 | 43.4% | 7.94 µM (active) | – | 5.62 µM (active) | 5.62 µM (active) | –
Cc1cccc(N(C)C(=S)Oc2ccc3c(c2)C2CCC3C2)c1 (stereo not drawn) | 40.9% | 39.8 µM (active) | inactive | 39.8 µM (active) | – | –
O=C(CCCN1CCC(O)(c2cccc(C(F)(F)F)c2)CC1)c1ccc(F)cc1 | 61.9% | 25.1 µM (active) | – | 20 µM (active) | 20 µM (active) | –
CN1CCC(N(Cc2cccs2)c2ccccc2)CC1 | 53.5% | 3.55 µM (active) | – | 3.16 µM (active) | 3.16 µM (active) | –
CCCCNc1ccc(C(=O)OCCN(C)C)cc1 | 66.1% | 20 µM (active) | – | 28.2 µM (active) | 28.2 µM (active) | –
C=CCc1ccccc1OCC(O)CNC(C)C (stereo not drawn) | 42.4% | 28.2 µM (active) | – | 25.1 µM (active) | 25.1 µM (active) | –
C#CCN(C)CCCOc1ccc(Cl)cc1Cl | -19.7% | 39.8 µM (active) | inactive | 39.8 µM (active) | – | –
C[C@H](N)[C@H](O)c1ccc(O)c(O)c1 | 56.6% | 5.62 µM (active) | – | 4.47 µM (active) | 4.47 µM (active) | –
COc1cccc(CCc2ccccc2OCC(CN(C)C)OC(=O)CCC(=O)O)c1 (stereo not drawn) | 95.8% | 1.78 µM (active) | – | 2 µM (active) | 2 µM (active) | –
NC(=NCCCCCCN=C(N)/N=C(\N)Nc1ccc(Cl)cc1)/N=C(\N)Nc1ccc(Cl)cc1 | -197% | 39.8 µM (active) | inactive | 39.8 µM (active) | – | –
c1ccc(OCc2ccc(CCCN3CCOCC3)cc2)cc1 | 89.3% | 22.4 µM (active) | – | 20 µM (active) | 20 µM (active) | –
CCN(CC)CCOc1ccc(C(O)(Cc2ccc(Cl)cc2)c2ccc(C)cc2)cc1 (stereo not drawn) | -145% | 2.51 µM (active) | – | 1.78 µM (active) | 1.78 µM (active) | –
CCN(CCCc1ccccc1)CCCc1ccccc1 | 48.4% | 5.62 µM (active) | – | 4.47 µM (active) | 4.47 µM (active) | –
Oc1c(Cl)cc(Cl)c2cccnc12 | 73.4% | 39.8 µM (active) | inactive | 39.8 µM (active) | – | –
CCN(CC)CCOc1ccc(/C(=C(\Cl)c2ccccc2)c2ccccc2)cc1 | -182% | 1.58 µM (active) | – | 1.26 µM (active) | 1.26 µM (active) | –
CC(C(O)c1ccccc1)N(C)CCOC(c1ccccc1)c1ccccc1 (stereo not drawn) | 65% | 3.16 µM (active) | – | 2.82 µM (active) | 2.82 µM (active) | –
Cc1cccc(N(C)C(=S)Oc2ccc3c(c2)CCC3)c1 | 64.2% | 39.8 µM (active) | inactive | 39.8 µM (active) | – | –
COC(=O)Nc1nc2ccc(S(=O)c3ccccc3)cc2[nH]1 (stereo not drawn) | 35.9% | 3.16 µM (active) | – | 1.78 µM (active) | 1.78 µM (active) | –
C[C@@H]1CCC[C@H](C)N1CCCC(O)(c1ccccc1)c1ccccn1 (stereo partly drawn) | 81.9% | 25.1 µM (active) | – | 22.4 µM (active) | 22.4 µM (active) | –
C[C@@H](C1=C(CCN(C)C)Cc2ccccc21)c1ccccn1 | 89% | 12.6 µM (active) | – | 10 µM (active) | 10 µM (active) | –
N#C/C(=C1/SC[C@@H](c2ccc(Cl)cc2Cl)S1)n1ccnc1 | 68.3% | 39.8 µM (active) | inactive | 39.8 µM (active) | – | –
OC(CCN1CCCCC1)(c1ccccc1)c1ccccc1 | 36.7% | 31.6 µM (active) | – | 28.2 µM (active) | 28.2 µM (active) | –
CCCCOc1cc(C(=O)OCCN(CC)CC)ccc1N | 52.2% | 31.6 µM (active) | – | 31.6 µM (active) | 31.6 µM (active) | –
COc1cccc(N(C)C(=S)Oc2ccc3c(c2)CCCC3)n1 | 84.1% | 17.8 µM (active) | – | 28.2 µM (active) | 28.2 µM (active) | –

SMILES | efficacy [1] | AC50 [2] | outcome [3] | AC50 [4] | AC50 [3] | outcome [4]
O=C1[C@H]2CCCC[C@H]2C(=O)N1CCCCN1CCN(c2nsc3ccccc23)CC1 | 104% | 20 µM (active) | – | 17.8 µM (active) | 17.8 µM (active) | –
COC(=O)[C@H]1[C@H]2C[C@@H]3c4[nH]c5cc(OC)ccc5c4CCN3C[C@H]2C[C@@H](OC(=O)COc2ccc(OC)cc2)[C@@H]1OC | 21% | 22.4 µM (active) | – | 25.1 µM (active) | 25.1 µM (active) | –
CCCCCCCCCCCCCCNCCO | 123% | 15.8 µM (active) | – | 12.6 µM (active) | 12.6 µM (active) | –
Cc1c(C(=O)NN2CCCCC2)nn(-c2ccc(Cl)cc2Cl)c1-c1ccc(Cl)cc1 | 55.3% | 14.1 µM (active) | – | 11.2 µM (active) | 11.2 µM (active) | –
CC(C)(C)C(=O)OCOC(=O)C1N2C(=O)CC2S(=O)(=O)C1(C)C (stereo not drawn) | 65.1% | 3.98 µM (active) | – | 3.16 µM (active) | 3.16 µM (active) | –
COC(=O)C1=C(C)NC(C)=C(C(=O)OCCN2CCN(C(c3ccccc3)c3ccccc3)CC2)C1c1cccc([N+](=O)[O-])c1 (stereo not drawn) | 60.1% | 15.8 µM (active) | – | 10 µM (active) | 10 µM (active) | –
CCN(CC)CCOC(=O)C1(c2ccccc2)CCCC1 | 69.1% | 28.2 µM (active) | – | 20 µM (active) | 20 µM (active) | –
CCCCCCCCCCOCC(O)CN (stereo not drawn) | -191% | 4.47 µM (active) | – | 1.78 µM (active) | 1.78 µM (active) | –
COc1ccc(-c2cc(C(F)F)nn2-c2ccc(S(N)(=O)=O)cc2)cc1F | 77% | 25.1 µM (active) | – | 14.1 µM (active) | 14.1 µM (active) | –
CCCCOc1cc(C(=O)NCCN(CC)CC)c2ccccc2n1 | 119% | 12.6 µM (active) | – | 10 µM (active) | 10 µM (active) | –
Cc1cc(O)c(C(C)C)cc1Cl | -25.5% | 35.5 µM (active) | inactive | – | – | inactive
CN(CCCN1c2ccccc2CCc2ccccc21)CC(=O)c1ccc(Cl)cc1 | 78.9% | 22.4 µM (active) | – | 25.1 µM (active) | 25.1 µM (active) | –
CC(=O)SC[C@@H](Cc1ccccc1)C(=O)NCC(=O)OCc1ccccc1 | 58% | 28.2 µM (active) | – | 28.2 µM (active) | 28.2 µM (active) | –
O=C1NCCN1CCN1CCC(c2cn(-c3ccc(F)cc3)c3ccc(Cl)cc23)CC1 | -279% | 0.891 µM (active) | – | 1 µM (active) | 1 µM (active) | –
CC(C(O)c1ccc(O)cc1)N1CCC(Cc2ccccc2)CC1 (stereo not drawn) | 92.8% | 17.8 µM (active) | – | 28.2 µM (active) | 28.2 µM (active) | –
CC1(C)[C@H](C(=O)O)N2C(=O)C[C@H]2S1(=O)=O | 90.1% | 15.8 µM (active) | – | 11.2 µM (active) | 11.2 µM (active) | –
CN(C)CCOC(c1ccccc1)c1ccc(Br)cc1 (stereo not drawn) | 63.8% | 11.2 µM (active) | – | 11.2 µM (active) | 11.2 µM (active) | –
C[C@@]12C(=O)OC(=O)[C@]1(C)C1CCC2O1 | 65.6% | 5.62 µM (active) | – | 7.94 µM (active) | 7.94 µM (active) | –
CN(C)C/C=C(/c1ccc(Br)cc1)c1cccnc1 | 51.4% | 39.8 µM (active) | inactive | 35.5 µM (active) | – | –
CCCCCCCCCCCCCCCC[N+](C)(C)CCN(Cc1ccc(OC)cc1)c1ncccn1 | -93.3% | 39.8 µM (active) | inactive | 39.8 µM (active) | – | –
CCCCCCCCCCCCCCCC[N+](C)(C)Cc1ccccc1 | -178% | 31.6 µM (active) | – | 22.4 µM (active) | 22.4 µM (active) | –
CO[C@@H]1[C@@H](OC)[C@H](C)[C@@](O)(CC(=O)O)O[C@H]1[C@H](C)[C@H]1O[C@@]2(CC[C@@](C)([C@H]3CC[C@@](C)([C@@H]4O[C@@H]([C@H]5O[C@](C)(O)[C@H](C)C[C@@H]5C)C[C@@H]4OC4C[C@H](OC)[C@@H](OC)[C@H](C)O4)O3)O2)C[C@H](O)[C@H]1C (stereo partly drawn) | -69.9% | 1.58 µM (active) | – | 1 µM (active) | 1 µM (active) | –
CN(C)CCCN1c2ccccc2Sc2ccc(C(F)(F)F)cc21 | -67.9% | 3.16 µM (active) | – | 2.82 µM (active) | 2.82 µM (active) | –
Cc1ccc(C(=O)Oc2ccc(C(O)CNC(C)(C)C)cc2OC(=O)c2ccc(C)cc2)cc1 (stereo not drawn) | 67.4% | 3.98 µM (active) | – | 3.55 µM (active) | 3.55 µM (active) | –
Oc1ccc([C@H]2CNCc3c2ccc(O)c3O)cc1O | 69.3% | 14.1 µM (active) | – | 14.1 µM (active) | 14.1 µM (active) | –
Cc1cc(C2CCCCC2)n(O)c(=O)c1 | 53.2% | 39.8 µM (active) | inactive | 39.8 µM (active) | – | –
